Laboratory results as given in PubChem BioAssay (NCI).
Several values for one entry are separate records, joined by “and”; a condition that tells them apart may be missing. Equal values may be shown once. About 83,000 compounds went through this panel and 20% of them were active in at least one assay; those are over-represented in the sample as a whole.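 96-well plates, one dose, 48 hours. Percent growth reported; active if below 10.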 A number with no mark means an inactive call. Activity calls are given as the source filed them.

Tests used:
Experiment in all cases: NCI-60 one-dose screen, 48 h (100 = growth as untreated, 0 = no growth, -100 = all killed)
Conditions in all cases: 10 µM unless noted
T-47D breast = tested on: T-47D breast
BT-549 breast = tested on: BT-549 breast
MDA-MB-435 melanoma = tested on: MDA-MB-435 melanoma
SW-620 colon = tested on: SW-620 colon
MCF7 breast = tested on: MCF7 breast
HCT-116 colon = tested on: HCT-116 colon
HCC-2998 colon = tested on: HCC-2998 colon
KM12 colon = tested on: KM12 colon

O=C(/C=C/c1cccs1)Nc1ncc(Cc2ccc(Cl)c(Cl)c2)s1
growth (T-47D breast): 49% | growth (BT-549 breast): 80.9% | growth (MDA-MB-435 melanoma): -23.2% (active) | growth (SW-620 colon): 37.5% | growth (MCF7 breast): 26.8% | growth (HCT-116 colon): 45.2% | growth (HCC-2998 colon): 53.8% | growth (KM12 colon): 22%

Nc1n[nH]c2cccc(C#Cc3cccc(C(=O)Nc4ccc(CN5CCOCC5)c(C(F)(F)F)c4)c3)c12
growth (T-47D breast): 6.17% (active) | growth (BT-549 breast): 23.7% | growth (MDA-MB-435 melanoma): 38.7% | growth (SW-620 colon): 49.3% | growth (MCF7 breast): 33.4% | growth (HCT-116 colon): 13.3% | growth (HCC-2998 colon): 26.9% | growth (KM12 colon): 19%

COc1ccc(/C=N/NC(=O)CN2CCN(c3cc4c(cc3F)c(=O)c(C(=O)O)cn4C3CC3)CC2)cc1O
growth (T-47D breast): 96.6% | growth (BT-549 breast): 107% | growth (MDA-MB-435 melanoma): 107% | growth (SW-620 colon): 102% | growth (MCF7 breast): 92.6% | growth (HCT-116 colon): 93.4% | growth (HCC-2998 colon): 99.2% | growth (KM12 colon): 102%

O=C(CCN1CCOCC1)Nc1cccc(-n2cc(-c3ccncc3)c(-c3ccc(Cl)c(O)c3)n2)c1
growth (T-47D breast): 38.3% | growth (BT-549 breast): 11.6% | growth (MDA-MB-435 melanoma): -64.1% (active) | growth (SW-620 colon): 23.4% | growth (MCF7 breast): 11.4% | growth (HCT-116 colon): 21.1% | growth (HCC-2998 colon): 66.9% | growth (KM12 colon): 23.7%

O/N=C(/c1ccccc1)c1ccc2c3c(cccc13)CC2
growth (T-47D breast): 85.9% and 93.8% | growth (BT-549 breast): 84.6% and 106% | growth (MDA-MB-435 melanoma): 47.3% and 37.8% | growth (SW-620 colon): 91.2% and 84% | growth (MCF7 breast): 85.8% and 82.6% | growth (HCT-116 colon): 83.7% and 92.1% | growth (HCC-2998 colon): 101% and 97.8% | growth (KM12 colon): 86.4% and 78.4%

CCN1C(=S)N(CC)C2C1NC(=S)N2/N=C/C=C/c1ccccc1 (configuration not stated)
growth (T-47D breast): 36.9% | growth (BT-549 breast): 47.5% | growth (MDA-MB-435 melanoma): -39% (active) | growth (SW-620 colon): 28% | growth (MCF7 breast): 17.8% | growth (HCT-116 colon): 22.8% | growth (HCC-2998 colon): 56.7% | growth (KM12 colon): 22%

CCN(c1cc(-c2ccc(CN3CCC(/C=C/S(=O)(=O)c4ccccc4)CC3)cc2)cc(C(=O)NCc2c(C)cc(C)[nH]c2=O)c1C)C1CCOCC1
growth (T-47D breast): 71.6% | growth (BT-549 breast): 51.3% | growth (MDA-MB-435 melanoma): 76.8% | growth (SW-620 colon): 94% | growth (MCF7 breast): 44.3% | growth (HCT-116 colon): 56.9% | growth (HCC-2998 colon): 101% | growth (KM12 colon): 76.1%

COc1ccc(C(c2cc(OC)c(OC)c(OC)c2)n2ccnc2)cc1O (configuration not stated)
growth (T-47D breast): 42.6% | growth (BT-549 breast): -0.0718% (active) | growth (MDA-MB-435 melanoma): -29.5% (active) | growth (SW-620 colon): 28.6% | growth (MCF7 breast): 18.4% | growth (HCT-116 colon): 6.88% (active) | growth (HCC-2998 colon): 25% | growth (KM12 colon): 17%

CCCCCCCCN(CCCCCCCC)CC(O)c1cc(Cl)ccc1OC (configuration not stated)
growth (T-47D breast): 51% | growth (BT-549 breast): 102% | growth (MDA-MB-435 melanoma): 83.6% | growth (SW-620 colon): 67.2% | growth (MCF7 breast): 54.7% | growth (HCT-116 colon): 35.7% | growth (HCC-2998 colon): 51.7% | growth (KM12 colon): 61.8%

C=C1C(=O)O[C@H]2[C@H]1CC/C(COC(=O)NCCCCNC(=O)OC/C1=C/CC[C@@]3(C)O[C@H]3[C@H]3OC(=O)C(=C)[C@@H]3CC1)=C\CC[C@@]1(C)O[C@@H]21
growth (T-47D breast): 9.48% (active) | growth (BT-549 breast): -40% (active) | growth (MDA-MB-435 melanoma): -25.6% (active) | growth (SW-620 colon): -27.8% (active) | growth (MCF7 breast): 9.53% (active) | growth (HCT-116 colon): -65.2% (active) | growth (HCC-2998 colon): 89.5% | growth (KM12 colon): 88.2%

CCN(CC)CC#CCOC(=O)[C@]1(C)CCC[C@]2(C)c3ccc(C(C)C)cc3CC[C@@H]12
growth (T-47D breast): 78.6% | growth (BT-549 breast): 92.7% | growth (MDA-MB-435 melanoma): 91.6% | growth (SW-620 colon): 87.7% | growth (MCF7 breast): 82.6% | growth (HCT-116 colon): 58.3% | growth (HCC-2998 colon): 91.5% | growth (KM12 colon): 85.3%

O=[N+]([O-])c1ccc2[nH]c3nccc(NCc4cccc(Cl)c4)c3c2c1
growth (T-47D breast): 67.4% | growth (BT-549 breast): 70% | growth (MDA-MB-435 melanoma): 77% | growth (SW-620 colon): 63.6% | growth (MCF7 breast): 82.4% | growth (HCT-116 colon): 67.6% | growth (HCC-2998 colon): 114% | growth (KM12 colon): 84.7%

NS(=O)(=O)c1ccc(C(=O)N=Nc2c(O)[nH]c3c(F)cccc23)cc1
growth (T-47D breast): 97% | growth (BT-549 breast): 99.7% | growth (MDA-MB-435 melanoma): 107% | growth (SW-620 colon): 100% | growth (MCF7 breast): 96.4% | growth (HCT-116 colon): 103% | growth (HCC-2998 colon): 106% | growth (KM12 colon): 107%

COC1=CC(c2ccc[nH]2)=N/C1=C\c1[nH]c(C)c(C(=O)Oc2ccccc2)c1C
growth (T-47D breast): -65.7% (active) | growth (BT-549 breast): -15.4% (active) | growth (MDA-MB-435 melanoma): -68.6% (active) | growth (SW-620 colon): -20.9% (active) | growth (MCF7 breast): -54.7% (active) | growth (HCT-116 colon): -82.1% (active) | growth (HCC-2998 colon): -81.6% (active) | growth (KM12 colon): -66% (active)

CC[C@]1(O)CC2CN(CCc3c([nH]c4ccccc34)C(C(=O)OC)(c3cc4c(cc3OC)N(C=O)[C@H]3[C@@](O)(C(=O)OC)[C@H](OC(C)=O)[C@]5(CC)[C@@H]6C[C@@H]6CN6CC[C@]43[C@@H]65)C2)C1 (some centres not stated)
growth (T-47D breast): 72.1% | growth (BT-549 breast): -2.67% (active) | growth (MDA-MB-435 melanoma): -53.2% (active) | growth (SW-620 colon): 23.1% | growth (MCF7 breast): 12.1% | growth (HCT-116 colon): -17.5% (active) | growth (HCC-2998 colon): 12.2% | growth (KM12 colon): -17.5% (active)

N#Cc1c(N)nnn1Cc1cc(=O)oc2ccc(O)cc12
growth (T-47D breast): 98% | growth (BT-549 breast): 111% | growth (MDA-MB-435 melanoma): 105% | growth (SW-620 colon): 104% | growth (MCF7 breast): 96.8% | growth (HCT-116 colon): 89.3% | growth (HCC-2998 colon): 110% | growth (KM12 colon): 107%

Clc1ccc2c(c1)N(c1ncnc3ccc(-c4cnc5[nH]ccc5c4)cc13)CC2
growth (T-47D breast): -15% (active) | growth (BT-549 breast): 20.1% | growth (MDA-MB-435 melanoma): -42.1% (active) | growth (SW-620 colon): 24.5% | growth (MCF7 breast): 6.81% (active) | growth (HCT-116 colon): 16.6% | growth (HCC-2998 colon): 43.7% | growth (KM12 colon): 19.9%

N=C(N)c1ccc(-c2ccc(-c3ccc(Cl)c(Cl)c3)s2)cc1
growth (T-47D breast): 62.1% | growth (BT-549 breast): 109% | growth (MDA-MB-435 melanoma): 14.4% | growth (SW-620 colon): -65.1% (active) | growth (MCF7 breast): -62.4% (active) | growth (HCT-116 colon): -46.6% (active) | growth (HCC-2998 colon): -53.7% (active) | growth (KM12 colon): -91.4% (active)

O=C1C(=C(O)c2ccccc2)C(=O)c2ccccc21
growth (T-47D breast): 103% | growth (BT-549 breast): 95.7% | growth (MDA-MB-435 melanoma): 103% | growth (SW-620 colon): 111% | growth (MCF7 breast): 102% | growth (HCT-116 colon): 102% | growth (HCC-2998 colon): 109% | growth (KM12 colon): 104%

C=C(c1ccc(C(=O)O)cc1)c1cc2c(cc1C)C(C)(C)CCC2(C)C
growth (T-47D breast): 93.8% and 75.7% | growth (BT-549 breast): 55.4% | growth (MDA-MB-435 melanoma): 95.9% and 84% | growth (SW-620 colon): 113% and 97.6% | growth (MCF7 breast): 75.9% and 63.6% | growth (HCT-116 colon): 71.3% and 50% | growth (HCC-2998 colon): 78.6% and 76.1% | growth (KM12 colon): 59.2% and 36.3%

CCOC(=O)C1=C(C)NC(=O)NC1c1c(Cl)n(-c2ccccc2)c2ccccc12 (configuration not stated)
growth (T-47D breast): 90.4% | growth (BT-549 breast): 70.4% | growth (MDA-MB-435 melanoma): 54% | growth (SW-620 colon): 83.2% | growth (MCF7 breast): 87.9% | growth (HCT-116 colon): 69.1% | growth (HCC-2998 colon): 91.8% | growth (KM12 colon): 92.3%

CSc1nnc(-c2cc3c([nH]c4ccccc43)c(-c3cccc(O)c3)n2)n1-c1ccc(C)cc1
growth (T-47D breast): 24.5% | growth (BT-549 breast): 34.5% | growth (MDA-MB-435 melanoma): -49.5% (active) | growth (SW-620 colon): 30% | growth (MCF7 breast): 5.16% (active) | growth (HCT-116 colon): 23.8% | growth (HCC-2998 colon): 54.2% | growth (KM12 colon): 26.3%

Cc1ccc(/C=C/c2c(C(=O)/C=C/c3ccccc3)c(C)nc3ccccc23)cc1
growth (T-47D breast): 16.1% | growth (BT-549 breast): 41.5% | growth (MDA-MB-435 melanoma): -45.4% (active) | growth (SW-620 colon): 3.35% (active) | growth (MCF7 breast): 12.6% | growth (HCT-116 colon): -54.7% (active) | growth (HCC-2998 colon): 20.6% | growth (KM12 colon): 13.1%

Cc1ccc2c(c1)C(C)Cc1c(ncnc1-n1cnc3cc(C)ccc31)N2C (configuration not stated)
growth (T-47D breast): 55.9% | growth (BT-549 breast): -0.751% (active) | growth (MDA-MB-435 melanoma): 4.21% (active) | growth (SW-620 colon): 22.7% | growth (MCF7 breast): 12.6% | growth (HCT-116 colon): 11.2% | growth (HCC-2998 colon): 21.7% | growth (KM12 colon): 16.5%

CC12CCC(C(=O)CC1=O)C2(C)C (configuration not stated)
growth (T-47D breast): 105% and 93.4% | growth (BT-549 breast): 110% and 104% | growth (MDA-MB-435 melanoma): 106% and 110% | growth (SW-620 colon): 105% and 109% | growth (MCF7 breast): 103% and 98.4% | growth (HCT-116 colon): 106% and 97.1% | growth (HCC-2998 colon): 108% and 98.5% | growth (KM12 colon): 108% and 101%

CCCO/N=C/c1ccccn1
growth (T-47D breast): 107% and 93.9% | growth (BT-549 breast): 90.8% | growth (MDA-MB-435 melanoma): 107% and 105% | growth (MCF7 breast): 89.2% and 92.4% | growth (HCT-116 colon): 102% | growth (HCC-2998 colon): 110% and 105% | growth (KM12 colon): 101% and 103%
